Source: PubChem BioAssay (Broad Institute)
The list is not random: actives were taken first. Their share in the collection is about 4%.
Wnt act = activators of Wnt/beta-catenin signaling. Wnt/beta-catenin reporter cell assay, activator, plate reader. activation, % at 9.35 µM. 1.2% of 300,000 active. AID 743398; in the data active = activation above about 30%, passing the limit was not always enough;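 also: 0% = neutral control wells and 100% = positive control wells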
PAX8 inh HTS = lowers PAX8-driven luciferase in RMG-I cells. AID 652154. 1.2% of 360,000 active. RMG-I TPO-luciferase reporter, SteadyGlo, 24 h. inhibition, % at 12.6 µM;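 active = mean replicate inhibition at least 60% with every replicate also reaching 60%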;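 also: luciferase light reporting Pax8 driven TPO promoter activity; plate controls were median of neutral control wells for no effect and mitoxantrone controls for full effect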
EWS-Fli block = EWS/Fli transcriptional activity inhibition; 0.67% of 350,000 active; A673 NR0B1-luciferase reporter, viability-normalised; inhibition, % at 12.6 µM;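 active = mean inhibition of at least 50% after viability correction, with every replicate also passing that limit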;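 also: firefly luciferase signal divided by Alamar Blue viability fluorescence both relative to DMSO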
MITF act = increases MITF-driven TRPM1 promoter luciferase signal. activation, % at 12.5 µM. 0.75% of 300,000 active. AID 588334. SK-MEL-5 TRPM1-promoter luciferase, 24 h; % of positive control, neutral wells = 0;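 active = mean activation of at least 80% with every replicate also reaching 80%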;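 also: 0% = neutral control wells and 100% = parthenolide positive control wells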
TRPM1 prom inh = inhibitors of MITF-driven TRPM1 promoter in melanoma cells | SK-MEL-5 TRPM1 promoter luciferase, 24 h | inhibition, % at 12.5 µM | 0.83% of 330,000 active;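 active = mean inhibition across replicates of 60% or more, whatever share of single replicates reaches that level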
esBAF inh = blocks esBAF chromatin remodeling in mouse ES cells; Bmi1-luciferase knock-in reporter, 24 h; 100% = twice the neutral-well signal; reporter increase, % at 12.5 µM; 2% of 350,000 active; AID 602393; in the data active = activation above about 40%;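 also: 0% = median of the plate's neutral control wells and 100% = double that signal; a rise in the Bmi1 reporter signal indicates esBAF inhibition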
* = called active by the depositor; . = not tested or not shown.

SMILES | Wnt act | PAX8 inh HTS | EWS-Fli block | MITF act | TRPM1 prom inh | esBAF inh
COc1cc(/C=C2\SC(=O)N(CCN)C2=O)ccc1OS(=O)(=O)c1cc(C)ccc1C | 39* | 23 | 38 | 0 | -2 | .
CCCC(=O)Nc1ccc2c(c1)C(=O)N(C)C[C@H](OC)[C@H](C)CN(C(=O)c1ccccn1)[C@@H](C)CO2 | . | -17 | -2 | . | . | 4
COc1ccc(C(C(=O)NC2CCCC2)N(C(=O)c2ccoc2C)c2ccc(C)cc2)cc1 (stereo unspecified) | -10 | . | . | 10 | -11 | -6
Cc1ccc(-n2c(C(C)C)nc3oc4ccccc4c(=O)c3c2=O)cc1 | 65* | -54 | -94 | 44 | -48 | .
Cc1ccc(C)c(N2CCN(C(=S)Nc3ccc4nc(N5CCN(C)CC5)cc(C)c4c3)CC2)c1 | -1 | 36 | 30 | -84 | 85* | .
Cc1noc(C(=O)Nc2cc(Cl)ccc2O)c1Cl | 0 | -1 | 27 | -16 | 17 | 3
C[C@H](CO)N1C[C@H](C)[C@@H](CN(C)Cc2ccccc2)Oc2ccc(NS(C)(=O)=O)cc2CC1=O | . | -17 | -7 | . | . | 1
COc1ccccc1C(=O)Nc1ccc2c(c1)C(=O)N(C)C[C@H](OC)[C@H](C)CN(C(C)=O)[C@@H](C)CO2 | . | . | -2 | . | . | 7
COC(=O)c1c(-c2ccc(OC)cc2)sc2ccc(OC)cc12 | 42* | -115 | -20 | 67 | -55 | 46*
COc1cc2nn(-c3ccccc3N)nc2cc1OC | 42* | -190 | -97 | . | . | .
C[C@@H]1CCCCO[C@H](CN(C)CC2CCCCC2)[C@@H](C)CN([C@H](C)CO)C(=O)c2cc(NC(=O)Nc3ccc(C(F)(F)F)cc3)ccc2O1 | . | -23 | -1 | . | . | -4
CCOc1ccc(C2=Nc3ccc(Br)cc3C(c3ccc(N4CCOCC4)cc3)=NN2)cc1 | 6 | -37 | . | 68 | -59 | .
CN(C)CC(=O)N1CCCCN2[C@H](C1)[C@@H](c1ccc(/C=C/c3ccccc3)cc1)[C@@H]2CO | . | 52 | 18 | . | . | -6
Cc1nnc(SCc2cccc3ccccc23)s1 | 11 | -110 | -78 | 76 | -82 | 64*
COc1ccc(-c2cc(NC=O)c3ncc(-c4ccc(OC)c(OC)c4)n3c2)c(OC)c1 | -1 | 83* | 47 | . | . | -25
CN(C)c1ccc2c(c1)[C@@H]1C[C@@H](CC(=O)NCc3cc(F)ccc3F)O[C@@H](CO)[C@@H]1O2 | . | -86 | 23 | . | . | -7
O=C(CCN1CCCCC1)NCC[C@H]1CC[C@@H](NC(=O)Cc2cccnc2)[C@@H](CO)O1 | . | -8 | -1 | . | . | 4
COC(=O)c1ccc2c(=O)[nH]c(CSc3nc(C)cs3)nc2c1 | 35* | -39 | -8 | 31 | -24 | 23
COc1cccc(OC)c1C1=CC(=O)C[C@H](c2ccc3c(c2)OCO3)C1 | -2 | 5 | 3 | -5 | 2 | 1
CC(=O)Oc1ccccc1/C=C/c1ccc2ccccc2[n+]1C | 4 | -75 | -93 | 75 | -70 | 65*
COC(=O)c1ccc(-c2cc3onc(-c4ccccc4)c3c(=O)n2C)cc1 | 31* | -9 | 5 | 39 | -37 | 39
COCCNC(=S)N/N=C1\CC(C)CC(C)(C)C1 (stereo unspecified) | 34* | -6 | 15 | 2 | 2 | -4
COc1ccccc1N1CCN(/N=C\c2ccc(C)o2)CC1 | 42* | -149 | . | 54 | -51 | .
CC(=O)c1ccc(NC(=O)Nc2ccc(Cl)cc2)cc1 | 17 | . | -93 | 125* | -125 | 66*
COc1ccc(S(=O)(=O)N(C)C[C@@H]2Oc3ccc(NC(=O)Nc4ccc(C(F)(F)F)cc4)cc3CC(=O)N([C@H](C)CO)C[C@H]2C)cc1 | . | 0 | -17 | . | . | -7
SMILES | Wnt act | PAX8 inh HTS | EWS-Fli block | MITF act | TRPM1 prom inh | esBAF inh
COCCNC(=O)C[C@@H]1CC[C@H](NS(=O)(=O)c2ccc(C)cc2)[C@H](CO)O1 | . | -12 | 1 | . | . | 3
COc1ccc(-c2cc(NC=O)c3ncc(-c4ccc(C(C)=O)cc4)n3c2)cn1 | -4 | 65* | 43 | . | . | -40
CN=CC1=C(O)c2ccccc2C1=O | 19 | . | . | 3 | -1 | 3
COc1ccc(-c2ccc3c(c2)[C@@H]2[C@@H](CCN2C(=O)C2CCCCC2)[C@H](CO)N3C)cc1 | . | 93* | 13 | . | . | -2
CCc1c(C)nc2cc(-c3ccc(Cl)cc3)[nH]n2c1=O | 11 | -94 | -121 | . | -63 | 56*
O=C(C[C@H]1CC[C@@H](NC(=O)c2ccccc2)[C@H](CO)O1)NCc1ccncn1 | . | -3 | -6 | . | . | 3
Cn1c(CSc2nc3ccccc3s2)nc2ccccc21 | . | . | . | 75 | -76 | 50*
O=C(C1CCC(C(=O)N2CCc3ccccc32)CC1)N1CCc2ccccc21 (stereo unspecified) | . | . | . | -3 | 2 | 6
Cc1ccc(-c2cc(N)n(-c3ccc(C)cc3)n2)cc1 | . | . | . | 87* | -89 | 47*
O=C(c1ccccn1)N1C[C@H]2[C@@H](c3ccccc31)[C@@H](CO)N2C(=O)Cc1ccccc1 | . | 15 | -2 | . | . | 2
C=C1C(=O)[C@]23C[C@H]1CCC2[C@@]1(C)C(C[C@@H]3O)[C@](C)(C(=O)OC)CC[C@@H]1OC(C)=O (stereo partly specified) | -3 | 108* | 53* | . | . | -84
CO[C@@H]1CN(C)C(=O)c2cc(NC(C)=O)ccc2OC[C@H](C)N(C(=O)c2ccccc2F)C[C@H]1C | . | . | -5 | . | . | -2
Cc1ccc(SCC(=O)NC(=O)NC(C)C)c(C)c1 | -1 | 4 | -11 | 13 | -11 | .
CC(C)c1ccc(/C=N/Nc2ccc(C(=O)O)cc2)cc1 | -26 | 82* | 75* | -67 | 69* | .
Cc1ccc(NC(=O)CSc2nc(O)c(Cc3ccccc3)c(=O)n2-c2ccccc2)cc1 | -1 | 5 | 5 | 5 | -4 | 25*
S=c1nc(COc2ccccc2)[nH]c2ccccc12 | 27 | -52 | -33 | 27 | -22 | 68*
O=C(COC(=O)c1c(F)cccc1Cl)NC1CCCCC1 | 16 | -92 | -68 | 85* | -83 | .
Cc1ccc(C(=O)c2ccccc2C(=O)OCC(=O)N2CCCC2)cc1 | 6 | -62 | -33 | 7 | -5 | 43*
CC(OC(=O)Nc1cccc(Cl)c1)C(=O)OC1CCCCC1 (stereo unspecified) | 19 | -88 | -45 | 35 | -33 | 54*
c1cncc(-c2csc(-c3cccnc3)n2)c1 | 2 | -6 | -9 | 25 | -28 | 36
CC(C)NC(=O)N1C[C@H]2[C@@H](c3ccccc31)[C@H](CO)N2C(=O)c1ccccc1 | . | 5 | -2 | . | . | -3
CCOc1ccc(Nc2cc(C)nc(-n3nc(C)cc3C)n2)cc1 | -20 | 68* | . | -42 | 42 | -21
CC(C)Cc1ccc(-c2cc3nc(NCCCn4ccnc4)ccn3n2)cc1 | -3 | -101 | -59 | . | . | 61*
O=C(Nc1ccccc1)N1C[C@@H]2N[C@H](C1)[C@@H]2c1ccc(/C=C/c2ccccc2)cc1 | . | 113* | -1 | . | . | .
